PfHsp90 yeast 2 = reduces growth (ATP signal) of yeast expressing P. falciparum Hsp90; S. cerevisiae expressing PfHsp90, BacTiter-Glo ATP, 48 h; yeast lacking PDR1 and PDR3 efflux regulators; inhibition, % at 9.4 µM; 0.32% of 310,000 active; AID 504621;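 active = every replicate shows inhibition above about 80%, whatever the replicate mean, limit read from the data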;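 note: 0% = DMSO neutral controls and 100% = 20 µM radicicol positive controls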
tim10-1 inh = inhibits growth of tim10-1 mutant yeast. AID 463190. S. cerevisiae tim10-1 ts strain growth, BacTiter-Glo, 24 h. 2.2% of 330,000 active. inhibition, % at 20 µM;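 active = inhibition of at least 40%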;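 note: mutant grown at 25 °C; 0% = DMSO wells with yeast and 100% = wells holding no yeast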
SKKanGAS inh = inhibitors of SKKanGAS S. pyogenes growth in kanamycin (SK-promoter or general growth effect); BacTiter-Glo, 6 h; inhibition, % at 7.5 µM; 1.3% of 300,000 active; AID 1662;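 active = mean replicate score, as percent of positive control median, at least 50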;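 note: strain carries kanamycin resistance gene driven by streptokinase promoter and grows in 40 µg/ml kanamycin; loss of luminescence reflects streptokinase promoter inhibition or plain growth inhibition; 0% = median of DMSO wells and 100% = positive control at its reference dose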
TIM10 inh = TIM10 yeast growth inhibition | S. cerevisiae TIM10 strain growth, BacTiter-Glo luminescence, 24 h | inhibition, % at 10 µM | 1.4% of 330,000 active;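 active = inhibition of 40% or more at the single tested concentration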;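 note: wild-type TIM10 isogenic control strain grown at permissive 25 °C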
tim23-1 inh = inhibits growth of tim23-1 mutant yeast | S. cerevisiae tim23-1 growth, BacTiter-Glo luminescence, 24 h | 1.3% of 330,000 active | AID 463212 | inhibition, % at 20 µM;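 active = growth inhibition of the mutant yeast at or above 50%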;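 note: temperature-sensitive mutant grown at 25 °C; plate controls were DMSO-treated mutant yeast for no effect and medium wells lacking yeast for full effect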
tim23-1 conf = tim23-1 yeast growth inhibition, confirmed | S. cerevisiae tim23-1 growth, BacTiter-Glo luminescence, 24 h | shares compounds with tim23-1 inh | AID 463218 | inhibition, % at 20 µM | 83% of 4,400 active;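 active = inhibition above about 39% in either of two replicate wells at 20 µM, limit read from the data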;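 note: temperature-sensitive tim23-1 mutant grown at 25 °C; 0% = DMSO wells with yeast and 100% = medium wells without yeast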
* hit, by the source's call. Shown are actives, neighbours in structure and some others; about 4.4% of the full set was active somewhere.

For O=C(O/N=C(\c1ccccc1)c1ccncc1)c1ccccc1Cl the results were PfHsp90 yeast 2 10.2, tim10-1 inh 11.2, SKKanGAS inh -1.4, TIM10 inh 25.6, tim23-1 inh 52.0* and tim23-1 conf 52.7*.
Screening CCc1nnc(NS(=O)(=O)c2ccc(NC(=S)NC(=O)/C=C/c3ccc(C(C)C)cc3)cc2)s1 returned PfHsp90 yeast 2 -18.7, tim10-1 inh 32.2, SKKanGAS inh 87.3*, TIM10 inh 25.8, tim23-1 inh 51.8* and tim23-1 conf 54.7*.
O=C(Nc1ccc(Cl)cc1)Nc1ccccc1Sc1ncc([N+](=O)[O-])s1 was read as PfHsp90 yeast 2 -17.6, tim10-1 inh -12.6, SKKanGAS inh 31.1, TIM10 inh 4.9, tim23-1 inh 53.6* and tim23-1 conf 71.7*.
CCCn1nnc(NC(=O)c2sc3ccccc3c2Cl)n1 was read as PfHsp90 yeast 2 7.6, tim10-1 inh 19.1, SKKanGAS inh -10.1, TIM10 inh 21.5, tim23-1 inh 52.5* and tim23-1 conf 42.0*.
`COc1ccc(C(=O)c2sc(Nc3ccccc3F)nc2N)cc1` gave PfHsp90 yeast 2 -23.6, tim10-1 inh 22.6, SKKanGAS inh -3.1, TIM10 inh 6.1, tim23-1 inh 50.2* and tim23-1 conf 54.1*.
For CN1CCN(C2CCN(c3cccc(Cl)c3)CC2)CC1CCO (stereo unspecified) the results were PfHsp90 yeast 2 2.6, tim10-1 inh 1.5, SKKanGAS inh -1.9, TIM10 inh 2.7 and tim23-1 inh -0.4.
`CC(=O)NC(c1ccc2ccccc2c1)c1ccc2cccnc2c1O` (stereo unspecified) gave PfHsp90 yeast 2 108.2*, tim10-1 inh 17.7, SKKanGAS inh 89.2*, TIM10 inh -28.1, tim23-1 inh 55.3* and tim23-1 conf 70.8*.
`CCOC(=O)c1cnc(-n2nc(C)cc2C)nc1Oc1ccc(C(=O)OC)cc1` gave tim10-1 inh -39.0, SKKanGAS inh -5.4, TIM10 inh -57.0 and tim23-1 inh -8.4.
For COc1ccc(OC)c(NC(=O)c2nc(S(=O)(=O)Cc3ccccc3)ncc2Cl)c1 the results were PfHsp90 yeast 2 100.5*, tim10-1 inh 11.0, SKKanGAS inh -11.8, TIM10 inh 34.3, tim23-1 inh 73.1* and tim23-1 conf -42.8.
CN(C)c1c2ccccc2nc2c(F)c(F)c(F)c(F)c12 was read as PfHsp90 yeast 2 27.8, tim10-1 inh 17.6, SKKanGAS inh 2.2, TIM10 inh 19.4, tim23-1 inh 63.9* and tim23-1 conf 66.8*.
CCC(C)(C)C1CCC2(CC1)NC(=O)N(CC(=O)NCCc1ccc(OC)c(OC)c1)C2=O (stereo unspecified) was read as PfHsp90 yeast 2 -31.7, tim10-1 inh 1.4, TIM10 inh 15.8 and tim23-1 inh 7.7.
For CN(C(=O)COC(=O)c1ccccc1C(=O)c1ccccc1)c1ccccc1 the results were PfHsp90 yeast 2 4.2, tim10-1 inh 15.1, TIM10 inh 12.8 and tim23-1 inh 41.7.
For O=C1c2ccccc2/C(=C\c2ccc3[nH]ccc3c2)N1c1ccccc1 the results were PfHsp90 yeast 2 8.8, tim10-1 inh 35.1, TIM10 inh 34.4, tim23-1 inh 63.0* and tim23-1 conf 52.6*.
For O=C(CN(Cc1ccc(Br)cc1)S(=O)(=O)c1ccccc1)NCc1cccnc1 the results were PfHsp90 yeast 2 7.9, tim10-1 inh 35.2, SKKanGAS inh -6.4, TIM10 inh 2.4 and tim23-1 inh 16.8.
Cc1ccccc1NC(=O)CCCN1C(=O)C2CC=CCC2C1=O (stereo unspecified) was read as PfHsp90 yeast 2 5.4, tim10-1 inh -7.2, SKKanGAS inh 13.3, TIM10 inh -3.3 and tim23-1 inh 6.3.
Screening Cc1ccc2[nH]c(C(=O)N3CCN(C(c4ccccc4)c4ccccc4)CC3)cc2c1 returned PfHsp90 yeast 2 6.9, tim10-1 inh 14.5, SKKanGAS inh 4.7, TIM10 inh 25.4 and tim23-1 inh 25.3.
`Nc1nc(Nc2ccccc2)sc1C(=O)c1ccccc1` gave PfHsp90 yeast 2 -34.2, tim10-1 inh 30.7, SKKanGAS inh -14.4, TIM10 inh 28.3, tim23-1 inh 53.8* and tim23-1 conf 43.5*.

Screening results: PubChem, several laboratories
